4 compounds from PubChem BioAssay can be followed below.

Experiment [1] in a line: hESC survival regulators, cell-based (AID 493140; call rule not given here;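 note: cells exposed to compounds for four days before counting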). The following applies: human embryonic stem cell survival screen; stronger effect = higher value.
A short description of experiment [2]: liver-stage malaria parasite growth inhibition, primary screen, cell-based, HepG2, luciferase luminescence, HepG2 viability (AID 624349; in the data active = parasite load remaining mostly below about 12%, no sharp cut-off; inactive = mostly above about 10%;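 note: 100% = mean of DMSO negative control wells on the same plate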). The following applies: P. berghei liver stage in HepG2, luciferase luminescence, concentration not given here; parasite load remaining: stronger effect = lower value; viability: measured here: HepG2 viability without parasites.
Experiment [3] is described as follows: stimulators of nuclear beta-catenin in C2C12, primary screen, imaging, WNT3A-conditioned medium, mouse C2C12, NPC library (AID 1117326; in the data active = nuclear beta-catenin stimulation mostly above about 4.2%, no sharp cut-off; inactive = mostly below about 10%). As to conditions: stronger effect = higher value.
Experiment [4] can be described thus: stimulators of insulin release from INS-1E, primary screen, cell-based, 5 mM glucose, NPC library (AID 1117329;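 active = compound raises insulin release from rat beta cells at 5 mM glucose, no numeric limit stated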). The following applies: rat INS-1E insulin secretion, at 10 µM, stronger effect = higher value.
Experiment [5] in a line: growth inhibition of GSK3B-pretreated HCT116 cells – cell-based, CellTiter-Glo, 0.2 to 20 µM (AID 1117336;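 active = compounds lowering colon cancer cell viability after pretreatment blocking the GSK3B kinase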). As to conditions: HCT116 viability after GSK3B inhibitor, at 20 µM, stronger effect = higher value.
The nature of experiment [6]: inhibition of endothelial tube formation, primary screen, imaging, VEGF stimulated, CD31 staining, tube area, NPC library (AID 1117340;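 active = compound that reduces growth-factor-driven endothelial tube area in a mixed cell culture, no cutoff stated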). The following applies: VEGF-stimulated ADSC/ECFC co-culture, at 10 µM, stronger effect = higher value.
The nature of experiment [7]: glucagon-like peptide 1 release enhancers, primary assay, NCI-H716 cell line, NPC library (AID 1117341;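 active = compound raises GLP1 secretion from the human gut endocrine cells, with no numeric limit stated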). As to conditions: NCI-H716 cells, at 10 µM, stronger effect = higher value.
Experiment [8] is described as follows: HCT116 colon cancer cell growth inhibition, primary screen, CellTiter-Glo luminescence, NPC library (AID 1117342;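 active = compounds that lower survival of HCT116 colon cancer cells in the luminescence readout, no numeric limit stated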). As to conditions: at 20 µM (top of the series). Background: Cellular ATP, detected with luciferase, serves as a proxy for viable cell number.
Experiment [9] can be described thus: CellTiter-Glo luminescent readout of SW480 viability loss, NPC library primary (AID 1117343;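 active = compounds that lower viability of the colon cancer cells in the luminescence readout, with no numeric limit stated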). The following applies: CellTiter-Glo luminescence; at 20 µM (top of the series) unless noted.
Experiment [10] in a line: decreased DLD-1 cellular survival, CellTiter-Glo luminescent readout, NPC compound collection, primary HTS (AID 1117346;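 active = compounds that lower survival of DLD-1 colon cancer cells in the luminescence readout, no cutoff given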). The following applies: DLD-1 viability, CellTiter-Glo luminescence; at 20 µM (top of the series).
Experiment [11] can be described thus: differential killing of epithelial or mesenchymal cells, primary screen, imaging, PC-3E GFP, TEM4-18 mCherry, co-culture (AID 1345086;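 active = compounds killing one labelled cell type while sparing the other, by normalised counts and ratio limits, not self-fluorescent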;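 for all read-outs here: cells exposed to compound for 72 h before imaging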;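 for red/green cell ratio (normalised): normalised mesenchymal count divided by normalised epithelial count so high means epithelial killing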). As to conditions: imaging cell counts, at 1 µM; for red/green cell ratio (normalised): actives lie on both sides, counts scaled to control wells, 1 = unselective.
A short description of experiment [12]: sensitizers of A549 cells to miR-34 induction, primary screen, imaging, A549 dox-inducible miR-34, nuclei and caspase counts (AID 1347080). The following applies: A549 miR-34 inducible, Hoechst nuclei count, 48 h.
A short description of experiment [13]: survival rescue of mitochondrial mutant cells in low glucose, primary screen, MELAS cybrids, Rieske KO mouse fibroblasts, CellTiter-Glo (AID 1508586;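 active = mean z-score across replicates of 1.96 or higher in either the MELAS or the Rieske mutant cell line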;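 note: z relative to plate mean and SD of compound and empty wells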).
Experiment [14] deals with NAD(+) hydrolase SARM1 (Homo sapiens) (UniProt Q6SZW1). Kind of experiment: SARM1 TIR NADase inhibitors, cell lysate, NAD-Glo luminescence (AID 1508614;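 active = compound whose remaining NAD level is above about 45 nM, limit read from the data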;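 note: higher remaining NAD means stronger inhibition of SARM1 NADase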). As to conditions: SAM-TIR HEK293T lysate NADase, at 1 µM, stronger effect = higher value.
NAD(+) hydrolase SARM1 (Homo sapiens), sequence (Q6SZW1 whole entry, looked up): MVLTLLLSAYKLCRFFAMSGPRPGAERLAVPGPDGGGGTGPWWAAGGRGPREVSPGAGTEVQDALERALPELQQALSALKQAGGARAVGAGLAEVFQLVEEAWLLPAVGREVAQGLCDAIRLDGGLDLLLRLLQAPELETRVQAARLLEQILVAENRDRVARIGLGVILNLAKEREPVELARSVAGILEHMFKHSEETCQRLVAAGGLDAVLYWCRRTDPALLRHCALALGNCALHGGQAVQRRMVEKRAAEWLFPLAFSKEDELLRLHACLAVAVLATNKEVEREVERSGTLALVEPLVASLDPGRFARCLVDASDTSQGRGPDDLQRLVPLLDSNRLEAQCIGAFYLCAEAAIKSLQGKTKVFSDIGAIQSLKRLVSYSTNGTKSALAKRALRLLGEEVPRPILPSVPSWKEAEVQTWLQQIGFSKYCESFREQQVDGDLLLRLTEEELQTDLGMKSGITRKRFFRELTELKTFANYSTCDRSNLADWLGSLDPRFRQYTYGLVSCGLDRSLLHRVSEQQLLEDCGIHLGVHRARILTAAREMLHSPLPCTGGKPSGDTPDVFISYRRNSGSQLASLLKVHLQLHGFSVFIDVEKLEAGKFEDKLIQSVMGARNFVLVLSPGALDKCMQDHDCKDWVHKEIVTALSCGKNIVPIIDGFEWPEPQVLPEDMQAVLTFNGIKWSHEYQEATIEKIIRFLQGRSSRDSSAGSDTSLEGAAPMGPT
Setting [15] is: measured here: epithelial PC-3E GFP cell survival.
The mark [16] stands for this setting: measured here: mesenchymal TEM4-18 mCherry cell survival.
[17] abbreviates: stronger effect = lower value, cell number ratio, induced over uninduced.
Where [18] appears, read: measured here: relative caspase fold change +Dox/-Dox.
The mark [19] stands for this setting: measured here: total cells with miR-34 induction, stronger effect = lower value.
The mark [20] stands for this setting: measured here: total cells without miR-34 induction.
The mark [21] stands for this setting: MELAS cybrid survival, CellTiter-Glo 48 h, stronger effect = higher value.
Where [22] appears, read: Rieske KO mouse fibroblast survival, CellTiter-Glo 72 h.

Values joined by “and” are separate entries in the source; they are usually repeats but may differ in a detail not shown here. Identical values can stand only once. Active and inactive are the calls of the source.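 Rule for the calls, unless noted: active = compounds whose cell count with miR-34 switched on is under 0.7 times the count with it off; inactive = the rest.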

Broadly, the viability is a read-out of living cells in per cent, often relative to untreated cells. For the compound `OC(CCN1CCCCC1)(c1ccccc1)C1CC2C=CC1C2` (stereo not given), the survival in experiment [1] is 9.67 (inactive). In addition, the parasite load remaining in experiment [2] was 61.4% (inactive) and 36.1% (inactive). Further, the viability in experiment [2] is 78.3% and 106%. The nuclear beta-catenin stimulation was 0.3% (inactive) in experiment [3] (at 10 µM) and -0.7% in experiment [3] (stimulation, at 2 µM). Further, the insulin secretion stimulation in experiment [4] is 4.5% (inactive). Also, the viability decrease in [5] is -65.7% (inactive). For the same compound, the tube area decrease in experiment [6] was 1.4% (inactive). In addition, the GLP1 secretion stimulation in [7] was -4% (inactive). Moreover, the inhibition of viability in experiment [8] was 36.4% (inactive). Moreover, the viability decrease (inhibition) in [9] was 39.6% (inactive); in experiment [10] it was 2.7% (inactive). The red/green cell ratio (normalised) in experiment [11] was 0.98 (inactive). Moreover, the values for the normalised cell number in [11] (setting [15]) and in [11] (setting [16]) were 0.85 and 0.83, respectively. Also, the fold change in experiment [12] (setting [17]) was 1.01 (inactive) and 0.963 (inactive) and 0.83 (inactive); in experiment [12] (setting [18]), 1.73 and 0.774 and 4.12. Further, the cell count in [12] (setting [19]) was 10100 and 7400 and 10600; in experiment [12] (setting [20]), 9960 and 7680 and 12700. Also, the values for the z-score in experiment [13] (setting [21]) and in experiment [13] (setting [22]) were -0.399 (inactive) and 0.122, respectively. The remaining NAD in [14] is 10 nM (inactive).
As to `CC(=O)NCCCS(=O)(=O)O`, the nuclear beta-catenin stimulation in experiment [3] (at 10 µM) was -1.9% (inactive); in [3] (stimulation, at 2 µM), -0.8%. Also, in experiment [4], the insulin secretion stimulation was -0.1% (inactive). In addition, the viability decrease in [5] was -7.6% (inactive). Further, in experiment [6], the tube area decrease was 3.7% (inactive). Besides, the GLP1 secretion stimulation in experiment [7] is -1.3% (inactive). In addition, the inhibition of viability in experiment [8] was 1.8% (inactive). Also, the viability decrease (inhibition) in [9] is 4.2% (inactive); in experiment [10], -2% (inactive). The red/green cell ratio (normalised) in experiment [11] is 0.97 (inactive). In addition, the normalised cell number in [11] (setting [15]) is 1; in [11] (setting [16]) it was 0.97. In addition, the fold change was 0.904 (inactive) in experiment [12] (setting [17]) and 0.789 in experiment [12] (setting [18]). Moreover, the cell count in experiment [12] (setting [19]) came to 8720; in [12] (setting [20]) it was 9650. Also, the z-score in experiment [13] (setting [21]) was -0.172 (inactive); in experiment [13] (setting [22]), 0.0861. The remaining NAD in experiment [14] was 10 nM (inactive).
For the compound `CCN(CC)C(=O)c1ccc(O)c(OC)c1`, the survival in experiment [1] was 14.3 (inactive). In addition, the parasite load remaining in experiment [2] was 98.8% (inactive) and 82.6% (inactive) and 34.4% (inactive). The viability in [2] is 116% and 78.8% and 105%. The nuclear beta-catenin stimulation in experiment [3] (at 10 µM) was 0.4% (inactive); in experiment [3] (stimulation, at 2 µM) it was -0.5%. The insulin secretion stimulation in experiment [4] was -1.1% (inactive). The viability decrease in [5] is -5.6% (inactive). The tube area decrease in experiment [6] is 19.7% (inactive). Besides, the GLP1 secretion stimulation in experiment [7] was -0.9% (inactive). Moreover, the inhibition of viability in experiment [8] is -33.9% (inactive). For the same compound, the values for the viability decrease (inhibition) in experiment [9] and in experiment [10] were 107% (active) and -2.25% (inactive), respectively. In addition, the red/green cell ratio (normalised) in [11] is 1.01 (inactive). Further, the normalised cell number in experiment [11] (setting [15]) is 1.04; in [11] (setting [16]) it was 1.06. Besides, the fold change was 0.99 (inactive) and 0.899 (inactive) and 0.849 (inactive) in experiment [12] (setting [17]); 1.08 and 1.38 and 3.96 in [12] (setting [18]). The cell count in experiment [12] (setting [19]) was 10300 and 8560 and 11800; in [12] (setting [20]), 10400 and 9520 and 13900. Further, the z-score in [13] (setting [21]) is -0.598 (inactive); in experiment [13] (setting [22]), -0.406. Further, the remaining NAD in experiment [14] is 10 nM (inactive).
Turning to `C[C@H]1[C@H](NC(=O)/C(=N/OC(C)(C)C(=O)O)c2csc(N)n2)C(=O)N1S(=O)(=O)O` (stereo in doubt), the nuclear beta-catenin stimulation was 5% (inactive) in experiment [3] (at 10 µM) and -0.4% in experiment [3] (stimulation, at 2 µM). The insulin secretion stimulation in experiment [4] is 0.1% (inactive). Besides, the viability decrease in [5] was -16.4% (inactive). Besides, in experiment [6], the tube area decrease is 11.9% (inactive). The GLP1 secretion stimulation in experiment [7] was -1.9% (inactive). Besides, the inhibition of viability in experiment [8] is 0.97% (inactive). For the same compound, the viability decrease (inhibition) in experiment [9] was 25.1% (inactive); in experiment [10], -11.3% (inactive). For the same compound, in experiment [11], the red/green cell ratio (normalised) is 1.32 (inactive). Further, the normalised cell number stood at 0.82 in experiment [11] (setting [15]) and 1.08 in [11] (setting [16]).
